# Measurements from PubChem BioAssay.
# Values joined by “and” are separate entries in the source; they are usually repeats but may differ in a detail not shown here. Identical values can stand only once. Results filed as inconclusive are left out. Active and inactive are the calls of the source. Unless noted, cut-off not given; nearly all actives show AC50 up to about 30 µM.
# Tests used:
# [1] = stimulators of nuclear beta-catenin in C2C12, primary screen, imaging, WNT3A-conditioned medium, mouse C2C12, NPC library (AID 1117326; in the data active means nuclear beta-catenin stimulation mostly above about 4.2%, no sharp cut-off; inactive means mostly below about 10%; further: reference of the scale not given here); settings: stronger effect = higher value
# [2] = stimulators of insulin release from INS-1E, primary screen, cell-based, 5 mM glucose, NPC library (AID 1117329;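 active means compound raises insulin release from rat beta cells at 5 mM glucose, no numeric limit stated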; further: reference of the scale not given here); settings: rat INS-1E insulin secretion, at 10 µM, stronger effect = higher value
# [3] = growth inhibition of GSK3B-pretreated HCT116 cells – cell-based, CellTiter-Glo, 0.2 to 20 µM (AID 1117336;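 active means compounds lowering colon cancer cell viability after pretreatment blocking the GSK3B kinase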); settings: HCT116 viability after GSK3B inhibitor, at 20 µM, stronger effect = higher value
# [4] = inhibition of endothelial tube formation, primary screen, imaging, VEGF stimulated, CD31 staining, tube area, NPC library (AID 1117340;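 active means compound that reduces growth-factor-driven endothelial tube area in a mixed cell culture, no cutoff stated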); settings: VEGF-stimulated ADSC/ECFC co-culture, at 10 µM, stronger effect = higher value
# [5] = glucagon-like peptide 1 release enhancers, primary assay, NCI-H716 cell line, NPC library (AID 1117341;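 active means compound raises GLP1 secretion from the human gut endocrine cells, with no numeric limit stated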; further: reference of the scale not given here); settings: NCI-H716 cells, at 10 µM, stronger effect = higher value
# [6] = HCT116 colon cancer cell growth inhibition, primary screen, CellTiter-Glo luminescence, NPC library (AID 1117342;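 active means compounds that lower survival of HCT116 colon cancer cells in the luminescence readout, no numeric limit stated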); settings: at 20 µM (top of the series)
# [7] = CellTiter-Glo luminescent readout of SW480 viability loss, NPC library primary (AID 1117343;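 active means compounds that lower viability of the colon cancer cells in the luminescence readout, with no numeric limit stated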); settings: CellTiter-Glo luminescence; at 20 µM (top of the series) unless noted
# [8] = decreased DLD-1 cellular survival, CellTiter-Glo luminescent readout, NPC compound collection, primary HTS (AID 1117346;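 active means compounds that lower survival of DLD-1 colon cancer cells in the luminescence readout, no cutoff given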); settings: DLD-1 viability, CellTiter-Glo luminescence; at 20 µM (top of the series)
# [9] = growth inhibition of DIPG glioma cells, dose response, cell-based, JHH-DIPG-1, MIPE4.0, CellTiter-Glo, qHTS (AID 1347062; cut-off not given, nearly all actives have AC50 up to about 27 µM); settings: JHH-DIPG-1 viability, CellTiter-Glo ATP luminescence
# [10] = SU-DIPG-VI glioma cell viability, MIPE4.0 library, CellTiter-Glo luminescence, qHTS (AID 1347066); settings: CellTiter-Glo ATP luminescence;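 further: cells exposed to compound for 48 hours before readout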
# [11] = JHH-DIPG-1 glioma cell viability, MIPE5.0 library, CellTiter-Glo luminescence, qHTS (AID 1347067; cut-off not given, nearly all actives have AC50 up to about 26 µM;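 further: cells exposed to compound for 48 hours before readout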); settings: JHH-DIPG-1 glioma viability, CellTiter-Glo ATP luminescence
# [12] = SU-DIPG-XXV glioma cell viability, MIPE5.0 library, qHTS (AID 1347068; cut-off not given, nearly all actives have IC50 up to about 30 µM)
# [13] = growth inhibition of DIPG glioma cells, dose response, cell-based, SU-DIPG-IV, MIPE4.0, CellTiter-Glo, qHTS (AID 1347063); settings: SU-DIPG-IV viability, CellTiter-Glo ATP luminescence;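 further: compound exposure lasted 48 hours before the viability readout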
# [14] = viability loss in pontine glioma line – cell-based, SU-DIPG-XXV, MIPE5.0, CellTiter-Glo, qHTS, dose response (AID 1347065; cut-off not given, nearly all actives have AC50 up to about 26 µM;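 further: cells exposed to compound for 48 hours before ATP readout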); settings: CellTiter-Glo ATP luminescence
# [15] = sensitizers of A549 cells to miR-34 induction, primary screen, imaging, A549 dox-inducible miR-34, nuclei and caspase counts (AID 1347080;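 active means compounds whose cell count with miR-34 switched on is under 0.7 times the count with it off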); settings: A549 miR-34 inducible, Hoechst nuclei count, 48 h
# [16] = survival rescue of mitochondrial mutant cells in low glucose, primary screen, MELAS cybrids, Rieske KO mouse fibroblasts, CellTiter-Glo (AID 1508586;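 active means mean z-score across replicates of 1.96 or higher in either the MELAS or the Rieske mutant cell line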;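 further: z relative to plate mean and SD of compound and empty wells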)
# [17] = phospholipid biosynthesis inhibitors in animal cells, primary screen, cell-based, LOPAC library, screen 4 (AID 1347384; call rule not given here); settings: phospholipid biosynthesis inhibition screen, at 10 µM
# [18] = viability rescue of complex I mutant cybrids, primary screen, cell-based, galactose medium, ATP luminescence (AID 1645843;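 active means z-score of at least 1.8 in each of two replicates, scored against plate mean and spread of sample wells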;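 further: positive z means more ATP and so rescue of galactose-driven cybrid death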); settings: complex I mutant cybrid cells, 72 h, stronger effect = higher value
# [19] = stronger effect = lower value, cell number ratio, induced over uninduced
# [20] = measured here: relative caspase fold change +Dox/-Dox
# [21] = measured here: total cells with miR-34 induction, stronger effect = lower value
# [22] = measured here: total cells without miR-34 induction
# [23] = MELAS cybrid survival, CellTiter-Glo 48 h, stronger effect = higher value
# [24] = Rieske KO mouse fibroblast survival, CellTiter-Glo 72 h
compound,measurement,setting,value
C[C@]12CCC(=O)C=C1[C@@H]1C[C@@H]1[C@H]1[C@@H]3[C@@H]4C[C@@H]4[C@@]4(CCC(=O)O4)[C@@]3(C)CC[C@@H]12,nuclear beta-catenin stimulation,[1]; at 10 µM,1.8% (inactive)
same,nuclear beta-catenin stimulation,"[1]; stimulation, at 2 µM",3%
same,insulin secretion stimulation,[2],1.5% (inactive)
same,viability decrease,[3],2.2% (inactive)
same,tube area decrease,[4],2.8% (inactive)
same,GLP1 secretion stimulation,[5],3.8% (inactive)
same,inhibition of viability,[6],27.4% (inactive)
same,viability decrease (inhibition),[7],-2.6% (inactive)
same,viability decrease (inhibition),[8],3.1% (inactive)
same,outcome,[9],inactive
same,outcome,[10],inactive
same,outcome,[11],inactive
same,outcome,[12],inactive
N=C(N)c1ccc2cc(OC(=O)c3ccc(N=C(N)N)cc3)ccc2c1,nuclear beta-catenin stimulation,[1]; at 10 µM,0% (inactive)
same,nuclear beta-catenin stimulation,"[1]; stimulation, at 2 µM",0.3%
same,insulin secretion stimulation,[2],1.85% (inactive)
same,viability decrease,[3],4.1% (inactive)
same,tube area decrease,[4],-18% (inactive)
same,GLP1 secretion stimulation,[5],2.8% (inactive)
same,inhibition of viability,[6],30.6% (inactive)
same,viability decrease (inhibition),[7],36.9% (inactive)
same,viability decrease (inhibition),[8],1.2% (inactive)
same,outcome,[9],inactive
same,outcome,[13],inactive
same,outcome,[14],inactive
same,outcome,[10],inactive
same,outcome,[11],inactive
same,outcome,[12],inactive
same,fold change,[15]; [19],1.02 (inactive) and 0.918 (inactive)
same,fold change,[15]; [20],1.3 and 0.971
same,cell count,[15]; [21],3730 and 5820
same,cell count,[15]; [22],3670 and 6340
same,z-score,[16]; [23],-0.205 (inactive)
same,z-score,[16]; [24],0.234
CC(=O)N[C@H]1[C@H]([C@H](O)[C@H](O)CO)OC(C(=O)O)=C[C@@H]1N=C(N)N,nuclear beta-catenin stimulation,[1]; at 10 µM,0.9% (inactive)
same,nuclear beta-catenin stimulation,"[1]; stimulation, at 2 µM",0.5%
same,insulin secretion stimulation,[2],-2.6% (inactive)
same,viability decrease,[3],-14.4% (inactive)
same,tube area decrease,[4],7.8% (inactive)
same,GLP1 secretion stimulation,[5],-2.9% (inactive)
same,inhibition of viability,[6],-2.4% (inactive)
same,viability decrease (inhibition),[7],19.9% (inactive)
same,viability decrease (inhibition),[8],2.95% (inactive)
same,outcome,[9],inactive
same,outcome,[13],inactive
same,outcome,[10],inactive
CC(C)(C)C(=O)Oc1ccc(S(=O)(=O)Nc2ccccc2C(=O)NCC(=O)O)cc1,nuclear beta-catenin stimulation,[1]; at 10 µM,0.7% (inactive)
same,nuclear beta-catenin stimulation,"[1]; stimulation, at 2 µM",1.7%
same,insulin secretion stimulation,[2],0% (inactive)
same,viability decrease,[3],66% (active)
same,tube area decrease,[4],-2.9% (inactive)
same,GLP1 secretion stimulation,[5],0.3% (inactive)
same,inhibition of viability,[6],24.1% (inactive)
same,viability decrease (inhibition),[7],70% (active)
same,viability decrease (inhibition),[8],3.4% (inactive)
same,outcome,[9],inactive
same,outcome,[12],inactive
same,fold change,[15]; [19],1.07 (inactive)
same,fold change,[15]; [20],1.11
same,cell count,[15]; [21],10600
same,cell count,[15]; [22],9900
same,outcome,[17],inactive
same,z-score,[18],0.85 (inactive)
CC1(C)CCC(C)(C)c2cc(NC(=O)c3ccc(C(=O)O)cc3)ccc21,nuclear beta-catenin stimulation,[1]; at 10 µM,8% (inactive)
same,nuclear beta-catenin stimulation,"[1]; stimulation, at 2 µM",8.5%
same,insulin secretion stimulation,[2],-0.4% (inactive)
same,viability decrease,[3],77.6% (active)
same,tube area decrease,[4],5.5% (inactive)
same,GLP1 secretion stimulation,[5],4% (inactive)
same,inhibition of viability,[6],69.7% (active)
same,viability decrease (inhibition),[7],47.9% (inactive)
same,viability decrease (inhibition),[8],43.1% (inactive)
same,outcome,[9],inactive
same,outcome,[14],inactive
same,outcome,[10],inactive
same,outcome,[11],inactive
same,outcome,[12],inactive
same,fold change,[15]; [19],0.901 (inactive)
same,fold change,[15]; [20],0.365
same,cell count,[15]; [21],8210
same,cell count,[15]; [22],9110
same,z-score,[16]; [23],0.242 (inactive)
same,z-score,[16]; [24],-0.199
